# In PubChem BioAssay AID1159580 (chemical genetic matrix, 2015):
# Screen size: about 5,500 compounds; about 2,000 (36%) were called active. About 18% were inconclusive and are not listed. Some of the results follow. Values without a mark were called inactive. No stated cut-off is given here; in the data, active means normalized growth mostly below about 0.91 (no sharp cut-off); inconclusive means no clear call, values can overlap the other calls; inactive means mostly above about 0.92.
# Test: chemical genetic growth profiling, strain panel (AID 1159580);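 further: tested at 20 µM; growth read once vehicle control cultures reached saturation at 30 °C; 1 = growth at the plate median or of vehicle wells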
# Conditions: S. cerevisiae deletion strains, growth OD
compound,measurement,setting,value
O=C(OC1Cc2c(O)cc(O)cc2OC1c1cc(O)c(O)c(O)c1-c1c(C2Oc3cc(O)cc(O)c3CC2OC(=O)c2cc(O)c(O)c(O)c2)cc(O)c(O)c1O)c1cc(O)c(O)c(O)c1 (centres undefined),normalized growth,"locus YAL021C, strain ccr4, stronger effect = lower value",0.833 (active)
same,normalized growth,"locus YAL026C, strain drs2, stronger effect = lower value",0.982
same,normalized growth,"locus YAL030W, strain snc1, stronger effect = lower value",0.998
same,normalized growth,"locus YBL061C, strain skt5, stronger effect = lower value",0.982
same,normalized growth,"locus YBR009C, strain hhf1, stronger effect = lower value",0.995
same,normalized growth,"locus YBR021W, strain FUR4, stronger effect = lower value",0.988
same,normalized growth,"locus YBR023C, strain chs3, stronger effect = lower value",0.941
same,normalized growth,"locus YBR171W, strain sec66, stronger effect = lower value",1.01
same,normalized growth,"locus YBR229C, strain ROT2, stronger effect = lower value",1
same,normalized growth,"locus YBR231C, strain swc5, stronger effect = lower value",0.929
same,normalized growth,"locus YBR279W, strain paf1, stronger effect = lower value",0.989
same,normalized growth,"locus YCL011C, strain gbp2, stronger effect = lower value",1.01
same,normalized growth,"locus YCL016C, strain dcc1, stronger effect = lower value",1.01
same,normalized growth,"locus YCL029C, strain bik1, stronger effect = lower value",0.981
same,normalized growth,"locus YCL061C, strain MRC1, stronger effect = lower value",1.01
same,normalized growth,"locus YCL069W, strain vba3, stronger effect = lower value",1.02
same,normalized growth,"locus YCR088W, strain abp1, stronger effect = lower value",1.02
same,normalized growth,"locus YDL005C, strain med2, stronger effect = lower value",1.02
same,normalized growth,"locus YDL035C, strain GPR1, stronger effect = lower value",1.04
same,normalized growth,"locus YDL040C, strain nat1, stronger effect = lower value",1.03
same,normalized growth,"locus YDL074C, strain BRE1, stronger effect = lower value",0.969
same,normalized growth,"locus YDL101C, strain DUN1, stronger effect = lower value",1
same,normalized growth,"locus YDL185W, strain tfp1, stronger effect = lower value",0.988
same,normalized growth,"locus YDL192W, strain arf1, stronger effect = lower value",0.985
same,normalized growth,"locus YDR001C, strain nth1, stronger effect = lower value",1.02
same,normalized growth,"locus YDR069C, strain doa4, stronger effect = lower value",0.797 (active)
same,normalized growth,"locus YDR101C, strain arx1, stronger effect = lower value",0.998
same,normalized growth,"locus YDR137W, strain rgp1, stronger effect = lower value",0.833 (active)
same,normalized growth,"locus YDR150W, strain NUM1, stronger effect = lower value",1
same,normalized growth,"locus YDR159W, strain sac3, stronger effect = lower value",1.11
same,normalized growth,"locus YDR162C, strain NBP2, stronger effect = lower value",1.02
same,normalized growth,"locus YDR195W, strain ref2",1.07
same,normalized growth,"locus YDR297W, strain sur2, stronger effect = lower value",0.992
same,normalized growth,"locus YDR318W, strain mcm21, stronger effect = lower value",0.995
same,normalized growth,"locus YDR334W, strain swr1, stronger effect = lower value",0.977
same,normalized growth,"locus YDR335W, strain msn5, stronger effect = lower value",1
same,normalized growth,"locus YDR388W, stronger effect = lower value",0.99
same,normalized growth,"locus YDR392W, strain spt3, stronger effect = lower value",1.02
same,normalized growth,"locus YDR502C, strain sam2, stronger effect = lower value",0.985
same,normalized growth,"locus YEL003W, strain gim4, stronger effect = lower value",0.989
same,normalized growth,"locus YEL037C, strain rad23, stronger effect = lower value",0.993
same,normalized growth,"locus YEL061C, strain CIN8 (second series), stronger effect = lower value",1.01
same,normalized growth,"locus YEL061C, strain CIN8, stronger effect = lower value",1.01
same,normalized growth,"locus YER015W, strain faa2, stronger effect = lower value",0.926 (active)
same,normalized growth,"locus YER016W, strain bim1, stronger effect = lower value",1.01
same,normalized growth,"locus YER110C, stronger effect = lower value",0.994
same,normalized growth,"locus YER111C, strain swi4, stronger effect = lower value",0.973
same,normalized growth,"locus YER155C, strain BEM2 (second series), stronger effect = lower value",0.994
same,normalized growth,"locus YER155C, strain BEM2, stronger effect = lower value",0.977
same,normalized growth,"locus YER167W, strain BCK2, stronger effect = lower value",1
same,normalized growth,"locus YFR010W, strain ubp6, stronger effect = lower value",0.934
same,normalized growth,"locus YGL078C, strain dbp3, stronger effect = lower value",0.987
same,normalized growth,"locus YGL086W, strain mad1, stronger effect = lower value",1
same,normalized growth,"locus YGL167C, strain pmr1, stronger effect = lower value",1
same,normalized growth,"locus YGL173C, strain kem1, stronger effect = lower value",0.981
same,normalized growth,"locus YGL227W, strain vid30, stronger effect = lower value",1.05
same,normalized growth,"locus YGL240W, strain doc1, stronger effect = lower value",1.04
same,normalized growth,"locus YGL248W, strain PDE1, stronger effect = lower value",1
same,normalized growth,"locus YGL253W, strain hxk2, stronger effect = lower value",0.994
same,normalized growth,"locus YGR078C, strain PAC10, stronger effect = lower value",0.983
same,normalized growth,"locus YGR135W, strain pre9, stronger effect = lower value",0.989
same,normalized growth,"locus YGR252W, strain gcn5, stronger effect = lower value",1.01
same,normalized growth,"locus YHR013C, strain ard1, stronger effect = lower value",0.852
same,normalized growth,"locus YHR027C, strain rpn1, stronger effect = lower value",0.849 (active)
same,normalized growth,"locus YHR030C, strain SLT2, stronger effect = lower value",0.998
same,normalized growth,"locus YHR079C, strain IRE1 (second series), stronger effect = lower value",0.987
same,normalized growth,"locus YHR094C, strain hxt1, stronger effect = lower value",0.989
same,normalized growth,"locus YHR129C, strain ARP1, stronger effect = lower value",0.983
same,normalized growth,"locus YHR142W, strain chs7, stronger effect = lower value",0.95
same,normalized growth,"locus YHR200W, strain rpn10, stronger effect = lower value",1
same,normalized growth,"locus YIL066C, strain RNR3, stronger effect = lower value",1.03
same,normalized growth,"locus YIL073C, strain SPO22, stronger effect = lower value",1.1
same,normalized growth,"locus YIL125W, strain kgd1, stronger effect = lower value",0.973
same,normalized growth,"locus YIR030C, strain dcg1, stronger effect = lower value",0.995
same,normalized growth,"locus YJL092W, strain hpr5, stronger effect = lower value",1.03
same,normalized growth,"locus YJL095W, strain BCK1 (second series), stronger effect = lower value",0.987
same,normalized growth,"locus YJL095W, strain BCK1, stronger effect = lower value",0.976
same,normalized growth,"locus YJL115W, strain asf1, stronger effect = lower value",1.02
same,normalized growth,"locus YJL129C, strain trk1, stronger effect = lower value",1.04
same,normalized growth,"locus YJL134W, strain LCB3, stronger effect = lower value",1.02
same,normalized growth,"locus YJL154C, strain vps35, stronger effect = lower value",1.01
same,normalized growth,"locus YJL164C, strain tpk1, stronger effect = lower value",0.937
same,normalized growth,"locus YJL166W, strain qcr8, stronger effect = lower value",0.989
same,normalized growth,"locus YJL168C, strain set2, stronger effect = lower value",0.981
